# According to article PMC4336329 (PLoS ONE, 2015):
# The whole screen tested about 310,000 compounds, of which about 14,000 (4.5%) showed an effect of 50% or more. Effects have a minus sign here. The list comes from a sample in which strong results are over-represented; it also holds similar structures and randomly drawn compounds.
# Target: human ether-à-go-go-related gene (hERG) potassium channel (human, UniProt Q12809)
# Assay: primary screen, population patch clamp on CHO cells stably expressing hERG; higher = less effect of the substance
# 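Also: peak tail current of the secondary pulse compared with the same well before compound.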
# Chain of human ether-à-go-go-related gene (hERG) potassium channel (Q12809 whole entry, looked up): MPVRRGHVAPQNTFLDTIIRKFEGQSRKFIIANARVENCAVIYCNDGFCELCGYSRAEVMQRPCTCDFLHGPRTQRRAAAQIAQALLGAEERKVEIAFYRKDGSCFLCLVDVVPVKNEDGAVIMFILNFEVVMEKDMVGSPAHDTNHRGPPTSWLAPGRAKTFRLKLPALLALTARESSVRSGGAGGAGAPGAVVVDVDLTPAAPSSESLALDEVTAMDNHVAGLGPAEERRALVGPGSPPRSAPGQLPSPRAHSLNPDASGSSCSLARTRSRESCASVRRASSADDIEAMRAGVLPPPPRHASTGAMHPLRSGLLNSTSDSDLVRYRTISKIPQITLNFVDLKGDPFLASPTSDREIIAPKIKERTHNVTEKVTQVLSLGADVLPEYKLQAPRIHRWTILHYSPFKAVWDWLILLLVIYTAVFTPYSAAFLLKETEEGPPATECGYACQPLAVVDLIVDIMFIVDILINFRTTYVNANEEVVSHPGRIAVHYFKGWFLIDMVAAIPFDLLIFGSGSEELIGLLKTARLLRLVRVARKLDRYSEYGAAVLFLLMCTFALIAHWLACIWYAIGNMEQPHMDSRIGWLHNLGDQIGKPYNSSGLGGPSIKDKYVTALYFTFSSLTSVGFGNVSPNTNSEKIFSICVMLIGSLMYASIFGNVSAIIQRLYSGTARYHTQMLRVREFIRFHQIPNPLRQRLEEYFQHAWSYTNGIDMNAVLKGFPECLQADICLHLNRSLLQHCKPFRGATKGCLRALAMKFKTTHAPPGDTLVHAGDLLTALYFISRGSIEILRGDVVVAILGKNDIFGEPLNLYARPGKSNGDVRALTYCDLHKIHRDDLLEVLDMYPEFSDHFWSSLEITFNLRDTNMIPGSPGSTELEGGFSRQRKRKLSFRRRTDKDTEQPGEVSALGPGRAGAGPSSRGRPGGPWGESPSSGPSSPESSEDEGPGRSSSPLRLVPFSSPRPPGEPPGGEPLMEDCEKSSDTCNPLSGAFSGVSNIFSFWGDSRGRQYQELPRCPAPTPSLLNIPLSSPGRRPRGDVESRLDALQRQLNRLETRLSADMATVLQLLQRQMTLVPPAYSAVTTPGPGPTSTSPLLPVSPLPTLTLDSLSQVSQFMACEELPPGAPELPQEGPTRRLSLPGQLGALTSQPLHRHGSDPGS
row,Compound,"hERG current change (%, negative = inhibition) at 10uM"
1,CS(=O)(=O)c1ccc(N2CCN(c3ccccn3)CC2)c([N+](=O)[O-])c1,-55%
2,CCOC(=O)c1sc(Nc2ccc(Br)cc2)nc1C,13.7%
3,Cl.NC(=O)c1c(NC(=O)Cc2ccccc2)sc2c1CCN(Cc1ccccc1)C2,7.96%
4,CCC(C)(C)NC(=O)C(c1cccc(OC)c1OC)N(CCC(C)C)C(=O)CCC(=O)Nc1cc(C)on1 (centres unmarked),11.6%
5,O=C(c1cc2cc(F)ccc2[nH]1)N(Cc1cccnc1)CC1CCCN(C2CCCCC2)C1 (centres unmarked),-77.5%
6,Cc1ccc(C)c(N2CCN(C(=O)CCCCn3c(=O)[nH]c4ccccc4c3=O)CC2)c1,-25.2%
7,Cc1nn(-c2ccccc2)c2nc(-c3ccccc3)cc(C(=O)N3CCOCC3)c12,-25.9%
8,CCOC(=O)CN1CC23C=CC(O2)C(C(=O)Nc2ccc4c(c2)OCO4)C3C1=O (centres unmarked),4.95%
9,c1ccc(C2=Nn3c(nnc3-c3cccnc3)SC2)cc1,-25.4%
10,Oc1ccc[nH+]c1SCc1ccccc1.[Br-],12.7%
11,Cc1cc(C)cc(NC(=O)CSc2nc3[nH]ncc3c(=O)[nH]2)c1,11.8%
12,Cc1ccc2nc3c(c(Nc4ccccc4)c2c1)CCC3.Cl,-71.7%
13,O=C(C1CCN(S(=O)(=O)N2CCOCC2)CC1)N1CCOCC1,-6.69%
14,COc1ccc(C(=O)Nc2ccc(Cl)cn2)cc1S(=O)(=O)N1CCCC1,-48%
15,CCCCOC(=O)c1ccc(NC(=O)CSc2nncn2C)cc1,-4.57%
16,Cc1ccc(S(=O)(=O)N2CCOC2CNC(=O)C(=O)NCc2ccccc2)cc1 (centres unmarked),-10.3%
17,S=C(NCCN1CCCCC1)Nc1ccccc1,0.941%
18,CCN(CC)c1ccc(/C=C(/C#N)C(=O)NC(C)C)o1,-1.68%
19,CC(=O)c1c(N2CCN(c3ccccn3)CC2)nc(=S)n(-c2ccccc2)c1C,-32.3%
20,O=C(NCc1ccccn1)C1CCN(S(=O)(=O)c2cccs2)CC1,-15.8%
21,CCCCc1cc(=O)oc2cc(OCC(=O)N3C[C@H]4C[C@@H](C3)c3cccc(=O)n3C4)c(Cl)cc12,-62.5%
22,CN(C)c1ccc(NS(=O)(=O)c2ccc(-c3csnn3)cc2)cc1,13.1%
23,CN1CCN(NC(=O)c2ccc(Cl)cc2Cl)CC1,0.116%
24,COCCn1nnnc1C(c1ccc(Cl)cc1)N1CCN(C(=O)c2ccco2)CC1.Cl (centres unmarked),-22.4%
25,Cc1cc(C)cc(NC(=O)COC(=O)CCCC2=NS(=O)(=O)c3ccccc3N2)c1,-55.9%
26,CCCCn1c(=O)[nH]c(=O)c2c1nc(-c1ccccc1F)n2Cc1ccccc1OC,11.5%
27,CCOc1ccc(CNC(=O)c2ccc(Sc3ccc(C)cc3)c(NC(C)=O)c2)cc1OC,-21.5%

row,Compound,"hERG current change (%, negative = inhibition) at 10uM"
1,CC(=O)c1cc(CN2CCC(C(=O)Nc3cccc(-c4cscn4)c3)CC2)cs1,-30.5%
2,O=C(NNC(=O)C1CC=CCC1C(=O)O)c1ccc(Cl)cc1 (centres unmarked),20.6%
3,O=C(CN1CCCCC1)N=Nc1c(O)[nH]c2ccccc12,4.68%
4,CC[C@H](C)[C@H](NC(N)=O)C(=O)NCCc1ccc(OC)cc1,-0.532%
5,c1ccc(-c2nc(N3CCCC3)nc3ccccc23)cc1,8.87%
6,CCOC(=O)c1c(C)[nH]c(C(=O)N2CCc3cc(OC)c(OC)cc3C2)c1C,-12.3%
7,CCCc1nc(SCC(=O)NCc2ccco2)c2c(=O)n(C)c(=O)n(C)c2n1,0.943%
8,O=C(c1ccc(F)cc1)N1CCN(c2ncccn2)CC1,-1.2%
9,O=C(CSc1nc(-c2ccccc2)nn1C(=O)c1ccccc1)Nc1cccc([N+](=O)[O-])c1,2.83%
10,COCCCNC(=O)c1oc2ccc(S(=O)(=O)N(C)C3CCCCC3)cc2c1C,-4.45%
11,O=C(COC(=O)c1ccc([N+](=O)[O-])s1)Nc1ncc(C(F)(F)F)cc1Cl,-63%
12,O=[N+]([O-])c1ccc(N(c2ccccc2)c2ccccc2)cc1,4.46%
13,CS(=O)(=O)N(Cc1ccccc1)c1ccc(C(=O)Nc2cccnc2)cc1,-5.96%
14,O=C(O)CSc1sc(=S)sc1SCC(=O)O,13.7%
15,O=C(Nc1ccon1)C(Sc1ccccc1)c1ccccc1 (centres unmarked),-8.32%
16,CCCCN(CC)C(=O)Cn1cnc2ccc(S(=O)(=O)N3CCC(C)CC3)cc2c1=O,-57%
17,O=C(CSc1nc(=O)n(CCCN2CCOCC2)c2c1CCCC2)Nc1cccc([N+](=O)[O-])c1,-67.7%
18,O=C(c1ccc(F)c(S(=O)(=O)N2CCOCC2)c1)N(CCc1ccccc1)Cc1ccccc1,-68.3%
19,CC(C)c1csc(CN2CCC(CO)(Cc3ccccc3)CC2)n1,-9.39%
20,CCOC(=O)c1ccc(NC(=O)CN2C(=O)NC3(CCCCCCC3)C2=O)cc1,-7.35%
21,CCOc1cc(/C=C(\C#N)C(=O)NCc2cccnc2)ccc1O,-8.66%
22,COC(=O)c1sc(NC(=O)CSc2nnc(Cn3nnc4ccccc43)n2C)nc1C,23.9%
23,Cc1ccccc1C(=O)OC1CCN(C)CC1.Cl,6.06%
24,CCOC(=O)C1CCCN(C(=O)Cn2cnc3c2c(=O)n(C)c(=O)n3C)C1 (centres unmarked),20.3%
25,O=C(NC1CCN(Cc2cccc([N+](=O)[O-])c2)CC1)c1ccccc1,-53.7%
26,CSc1ccc(S(=O)(=O)NCc2ccccc2)cc1,13.1%
